# According to PubChem BioAssay (NCI):
# This is part of a sample that, as a whole, favours compounds with a hit. Of some 79,000 tested, about 15% had one in any assay. A number with no mark means an inactive call. The source made the active and inactive calls. No stated cut-off is given here; in the data, active means growth inhibition above about 70%; inactive means the rest.
# How the values were obtained:
# [1] = NCI Yeast Anticancer Drug Screen. Data for the rad50 strain (AID 155);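 further: 0% = growth of vehicle-only cultures of the same strain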; conditions: S. cerevisiae rad50 strain growth inhibition, active compounds read high
# Procedure, shortened: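 Growth of the mutant yeast was measured after compound exposure and referenced to vehicle-treated cultures.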
# [2] = NCI Yeast Anticancer Drug Screen. Data for the mec2-1 strain (AID 157); conditions: S. cerevisiae mec2-1 strain, active compounds read high
# Procedure, shortened: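 mec2-1 yeast strain, carrying an alteration in DNA damage repair or cell cycle control, was exposed to compounds; growth inhibition was measured relative to vehicle-treated controls.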
# [3] = NCI Yeast Anticancer Drug Screen. Data for the sgs1 mgt1 strain (AID 161);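 further: 0% = growth of cultures given vehicle only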; conditions: S. cerevisiae sgs1 mgt1 strain, active compounds read high
# Procedure, shortened: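 Growth of a repair-deficient yeast mutant was monitored after compound treatment and expressed as inhibition relative to vehicle-treated cultures.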
# [4] = NCI Yeast Anticancer Drug Screen. Data for the cln2 rad14 strain (AID 165);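 further: 0% = growth equal to vehicle treated cultures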; conditions: S. cerevisiae cln2 rad14 strain, active compounds read high
# Procedure, shortened: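 Yeast carrying cln2 and rad14 alterations (cell cycle control and DNA damage repair) were exposed to compounds. Growth inhibition was measured against vehicle-treated controls.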
# [5] = NCI Yeast Anticancer Drug Screen. Data for the bub3 strain (AID 167); conditions: S. cerevisiae bub3 mutant strain, active compounds read high
# Procedure, shortened: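 Whole-cell yeast assay. The mutant strain was incubated with compounds, and growth inhibition was determined by comparison with vehicle-treated cells.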
# [6] = NCI Yeast Anticancer Drug Screen. Data for the mlh1 rad18 strain (AID 175); conditions: S. cerevisiae mlh1 rad18 strain growth inhibition, active compounds read high
# Procedure, shortened: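 Growth inhibition of the yeast strain was measured after compound exposure and expressed relative to vehicle-treated controls. The strain carries defined defects in DNA damage repair.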
# [7] = at 5.0 µM (retest, dose inferred, filed as 0.5)
# [8] = at 50.0 µM (retest, dose inferred, filed as 5.0)
SMILES,"growth inhibition [1, 7]","growth inhibition [1, 8]",growth inhibition ([1]; at 50.0 µM),"growth inhibition [2, 7]","growth inhibition [2, 8]",growth inhibition ([2]; at 50.0 µM),"growth inhibition [3, 7]","growth inhibition [3, 8]",growth inhibition ([3]; at 50.0 µM),"growth inhibition [4, 7]","growth inhibition [4, 8]",growth inhibition ([4]; at 50.0 µM),"growth inhibition [5, 7]","growth inhibition [5, 8]",growth inhibition ([5]; at 50.0 µM),"growth inhibition [6, 7]","growth inhibition [6, 8]",growth inhibition ([6]; at 50.0 µM)
O=C1/C(=C/c2ccc(F)cc2)CNC/C1=C\c1ccc(F)cc1,12%,44%,79.2% (active),5%,36%,84.8% (active),-2%,31%,79.2% (active),35%,43%,70.6% (active),-11%,37%,79.8% (active),16%,53%,85.5% (active)
COC(=O)Oc1nn(C(=O)OC)c(=O)c2ccccc12,-18%,87% (active),90.9% (active),-3%,45%,24.2%,-17%,43%,44.4%,7%,66%,99.6% (active),5%,58%,99.5% (active),-12%,54%,86.5% (active)
CO/N=C/c1cc(NC(=S)c2ccoc2C)ccc1Cl,4%,0%,93.2% (active),-16%,-17%,94.2% (active),20%,6%,93.7% (active),-26%,10%,92.2% (active),9%,34%,92.2% (active),-23%,-14%,91.2% (active)
O=[N+]([O-])c1ccccc1NC1CCN(CCCC2(c3ccc(F)cc3)OCCO2)CC1,11%,96% (active),99% (active),7%,94% (active),98% (active),16%,99% (active),98.6% (active),9%,94% (active),93.3% (active),10%,97% (active),41.4%,11%,94% (active),98.7% (active)
O=C(O)/C=C\c1cc2ccccc2c2ccccc12,13%,98% (active),98.8% (active),-11%,99% (active),98.8% (active),18%,98% (active),98.4% (active),11%,99% (active),98.3% (active),8%,99% (active),98.5% (active),18%,99% (active),98.6% (active)
COC1OC(CBr)C(OC(c2ccccc2)(c2ccccc2)c2ccccc2)C(OC(c2ccccc2)(c2ccccc2)c2ccccc2)C1OC(c1ccccc1)(c1ccccc1)c1ccccc1 (configuration not stated),-11%,11%,98.8% (active),-12%,-27%,98.7% (active),-11%,-9%,98.5% (active),-8%,33%,96.5% (active),-2%,25%,97.7% (active),-5%,32%,98% (active)
COc1cc[c]([Sn]([O][Sn]([Cl])([c]2ccc(OC)cc2)[c]2ccc(OC)cc2)[c]2ccc(OC)cc2)cc1,47%,95% (active),27.7%,31%,86% (active),32.9%,58%,98% (active),69.8%,28%,88% (active),53.5%,50%,96% (active),71.3% (active),55%,94% (active),73.7% (active)
CN(C)CCCNc1c2ccccc2nc2cccc([N+](=O)[O-])c12,93% (active),99% (active),89.4% (active),95% (active),99% (active),93% (active),95% (active),99% (active),92.8% (active),95% (active),99% (active),89.2% (active),76% (active),99% (active),90.8% (active),90% (active),98% (active),89.9% (active)
O=S(=O)(CC(Br)CCl)c1ccccc1 (configuration not stated),2%,72% (active),15.1%,2%,55%,31.3%,-1%,46%,40.5%,4%,17%,-62.6%,5%,38%,54.8%,13%,76% (active),57%
Cc1cccc2ccc3cc(CC(=O)O)c4cccc(C)c4c3c12,45%,99% (active),99.7% (active),33%,99% (active),99.8% (active),42%,99% (active),99.8% (active),33%,99% (active),99.5% (active),32%,99% (active),99.8% (active),36%,99% (active),99.7% (active)
CCCCC(O)CCCC,13%,17%,4.55%,14%,18%,8.65%,-5%,9%,15.8%,3%,13%,22.2%,43%,91% (active),64.2%,31%,25%,-7.1%
N#CC12CC3=C(N=C1NC1=C(CCc4ccccc41)C2)c1ccccc1CC3 (configuration not stated),24%,51%,57.8%,19%,34%,42.8%,20%,44%,48.5%,18%,29%,17.9%,23%,45%,51.1%,20%,60%,24.6%
CCN(CC)CCNc1c(OC)cc(C)c2sc3ccccc3c(=O)c12,8%,75% (active),81.2% (active),6%,-1%,39.5%,0%,66%,82.8% (active),1%,39%,33.1%,1%,33%,57%,4%,86% (active),94% (active)
N#CC#Cc1cccc(C#CC#N)c1,98% (active),98% (active),98% (active),99% (active),99% (active),98.9% (active),99% (active),99% (active),50%,99% (active),98% (active),98.8% (active),98% (active),98% (active),98.9% (active),99% (active),98% (active),99.2% (active)
Cc1ccc([N+](=O)[O-])cc1Cl,-3%,-4%,-4.35%,2%,-2%,-8.45%,1%,-1%,-2.6%,-2%,-1%,93.2% (active),-3%,-4%,-3.85%,-1%,-6%,-2.45%
CC(=O)OC(C#N)CC(C)(C)/[N+]([O-])=[N+](\[O-])C(C)(C)CC(C#N)OC(C)=O (configuration not stated),6%,44%,23.9%,1%,46%,43.5%,8%,97% (active),77.3% (active),14%,61%,3.2%,3%,79% (active),68.1%,11%,80% (active),80% (active)
O=C1CN(CCN2CCOCC2)CC(=O)N2CCCCN12,1%,-1%,3.3%,-2%,-1%,2.55%,3%,7%,32.6%,-8%,2%,11.6%,-6%,-3%,5.7%,-1%,-2%,1.45%
O=Cc1ccc([N+](=O)[O-])o1,36%,98% (active),99.6% (active),7%,99% (active),99.4% (active),13%,99% (active),99.6% (active),-1%,85% (active),98.6% (active),-3%,57%,99.8% (active),20%,99% (active),99.5% (active)
Cc1[nH]c(=O)[nH]c(=S)c1C(=O)NC1C2CCCCC2NC2CCCCC21 (configuration not stated),67%,96% (active),75.5% (active),49%,97% (active),83.3% (active),49%,97% (active),76.4% (active),74% (active),98% (active),85% (active),48%,97% (active),77.8% (active),46%,96% (active),71.9% (active)
